The full list was thinned out, with hits kept by preference.
Pf Dd2 growth: Plasmodium falciparum Dd2 growth inhibition. P. falciparum Dd2 growth, SYBR Green, 72 h. Potency, µM (highest dose often 28.9 µM), usual class: inhibitors. hit rate 4.3% among 120,000; active = well fitted inhibition curve with a large enough effect; also: nearly all actives have a fitted effect of over 65% in size
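Readout: SYBR Green fluorescence, 485 nm excitation, 535 nm emission, after ~16 h lysis at 37C. Before that, Dd2-infected red cells (2.5% hematocrit) grew 72 h with compound, 29 uM top final concentration.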
Large screens that a line does not name were inactive.

COC(=O)c1ccccc1NC(=O)CN1C(=O)NC2(CCC(C)CC2)C1=O (stereo not given)	none
COCCOC1CCOC2(CCN(C(=O)C3(c4ccccc4)CC3)CC2)C1 (stereo not given)	none
COc1ccc(CCNC(=O)CSC2=Nc3ccccc3C3=NC(CCC(=O)NCc4ccccc4)C(=O)N23)cc1OC (stereo not given)	none
CN(C)C1(Cc2cc(-c3ccc(F)cc3)on2)COC1	none
O=S(=O)(c1ccc2c(c1)CCCC2)N1CCCC(Cn2cnc3cccnc32)C1 (stereo not given)	none
COc1ccc(NC(=O)c2sc3nc4c(cc3c2N)CCCCCC4)cc1	none
C[C@@H](NCC1CCCC1)c1onc(-c2cccnc2)c1C(=O)O	none
O=C(Nc1c(C(=O)N2CCN(c3ccccc3)CC2)oc2ccccc12)c1ccccc1F	none
CC(=O)N1CCN(c2nc(-c3c(C)noc3C)cc3cc(CN(C)C)oc23)CC1	Pf Dd2 growth 7.9µM
O=C(Cc1ccc2c(c1)OCC2)Nc1ccc2c(c1)C(=O)N1CCC[C@H]1C(=O)N2	none
CCOC(=O)N1CCc2c(sc3c2c(=O)n(Cc2ccccc2)c(=O)n3CC(=O)Nc2cccc(CC)c2)C1	Pf Dd2 growth 7.08µM
CCOC(=O)c1c(C)oc2nc(C)nc(NCc3ccc(OC)cc3OC)c12	none
COCCN(Cc1cnn(C)c1)C(=O)C1CC2(CCNCC2)CN1 (stereo not given)	none
O=C(c1ccccn1)N1CCC2(CC1)NC(=O)N(Cc1ccc(Cl)cc1)C2=O	none
CCOCCn1cc(C2CCN(S(=O)(=O)c3ccc(Cl)cc3Cl)CC2)c2ccccc21	none
COCCC(=O)N1CCCN(C(=O)C2CC2)c2ccccc21	none
O=C(NC[C@H]1OC[C@@H](NC2CCC2)[C@@H]1O)c1ccccc1	none
Cc1nc(C)c(C(=O)N2CCCN(C(=O)C3CC3)C(c3ccccc3)CC(=O)NCC2)s1 (stereo not given)	none
COCCNC(=O)c1c(C)oc2c1CN(Cc1cccc(F)c1)CC2	Pf Dd2 growth 5µM
COC(=O)[C@@H](C)NC(=O)[C@H]1CN(S(=O)(=O)c2ccccc2)CCN1S(=O)(=O)c1ccccc1	none
O=C(Cc1cccc(F)c1)N1CCC2(CC1)NC(=O)N(Cc1ccccc1)C2=O	none
Cn1nccc1OCc1cn2c(=O)n(C)cc(-c3ccccc3F)c2n1	none
CCOc1ccc(-c2nnc(SCC(=O)NC3CCCC3)nc2-c2ccc(OCC)c(OC)c2)cc1OC	none
O=C(N[C@@H]1CN(C2CCSCC2)C[C@H]1CO)c1cccnc1	none
O=C(Cc1c(F)cccc1Cl)NC1CCc2nn(CC3CC3)c(=O)n2CC1 (stereo not given)	none
Cc1ccc(OCC(=O)N2CCC(Cc3nc(-c4ccccc4)no3)CC2)cc1	none
O=C(CCn1ccn2nc3c(c2c1=O)CCCC3)Nc1ccc(F)cc1	none
Cc1cc(C)cc(C(=O)N2CCC(CC(=O)NCc3ccccc3)C2)c1 (stereo not given)	none
CCc1ccc(CNC(=O)c2ccc3c(c2)nc2n3CCC(C)C2)cc1 (stereo not given)	none
CCN1CC2(CCN(C(=O)c3ccc4c(c3)ncn4CCO)CC2)OC1=O	none
Oc1ccccc1CN1CCOC[C@H]1c1ncc(-c2cccc(Cl)c2)[nH]1	Pf Dd2 growth 3.2µM
COc1ccc(Nc2cnc3ccc(-c4ccccc4OC)nn23)cc1OC	none
Cc1cc(S(=O)(=O)N2CCC(N(C(=O)C3CC3)C3CCOCC3)CC2)ccc1Cl	none
COCc1cc(C[C@@H]2C[C@H](NCc3cccnc3)C2(C)C)no1	none
CN(C)c1ccc(CN2CCC3(C2)C(=NC2CCCCC2)NC(=O)N3c2cc(F)cc(F)c2)cc1 (stereo not given)	Pf Dd2 growth 10µM
c1ccc(CN2CCC(Oc3cnc4c(ccn4-c4cncnc4)c3)CC2)cc1	none
COc1ccc2c(CNCc3ccccc3OC)c(C(=O)O)n(Cc3ccc(F)cc3Cl)c2c1	none
CC[C@H]1CN(S(=O)(=O)c2ccccc2)CC[C@H]1CC(=O)NCCN1CCOCC1	none
CN1CCN(C(=O)Cc2c[nH]c3ncc(-c4cccc(O)c4)cc23)CC1	none
COc1cncc(Nc2cnc3ccc(-c4ccc(OC)c(OC)c4)nn23)c1	Pf Dd2 growth 0.89µM
C=CCn1cc(CN(Cc2ccco2)Cc2cccs2)c(C)n1	none
COc1cncc(Nc2cnc3ccc(-c4ccccc4OC)nn23)c1	Pf Dd2 growth 2.5µM
CC1=C(C(=O)OC(C)C)C(c2ccccc2C)N2C(CC(=O)NC3CC3)=CSC2=N1 (stereo not given)	Pf Dd2 growth 7.9µM
CCC(=O)NCCC1CCN(C(=O)Nc2ccc(C)c(F)c2)CC1	none
COc1ccc(CC(=O)N2C[C@@H](C(=O)O)[C@H](c3ccccc3)C2)c(OC)c1	none
O=C(CSC1=Nc2ccccc2C2=NC(CCC(=O)NC3CCCCC3)C(=O)N12)Nc1cccc(C(F)(F)F)c1 (stereo not given)	Pf Dd2 growth 10µM
COc1ccc(C2(C(=O)N3CC(CO)C4(CCNCC4)C3)CCCCC2)cc1 (stereo not given)	none

Screens: PubChem BioAssay, National Center for Advancing Translational Sciences (NCATS)
